Results on 7 compounds are retold here after PubChem BioAssay (Tox21).

Assay [1] is described as follows: Nuclear factor erythroid 2-related factor 2/antioxidant responsive element (Nrf2/ARE) small molecule agonists: luciferase reporter gene qHTS assay in human keratinocytes (AID 1919969). Also: nearly all actives have a fitted effect of over 35% in size. Also: potency is read from the fitted curve at half-maximal effect. On the technique in general: Reporter assays use an easily measured gene product as a stand-in for the process of interest.
The target in assay [2] is Gonadotropin-releasing hormone receptor (Homo sapiens) (UniProt P30968). In words: Human gonadotropin-releasing hormone receptor (GnRHR) small molecule agonists, calcium flux assay in GnRHR-HEK293 cells (AID 1920063). Also: nearly all actives have a fitted effect of over 35% in size. In outline: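 Compounds dissolved in DMSO are pin-transferred onto dye-loaded GnRHR-HEK293 cells, which were seeded 18 h before at 37 C/5% CO2. Calcium signal is read as fluorescence intensity at 1 s intervals for 3 min.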
Background: A change in cytosolic calcium serves as a functional read-out for many receptors and channels.

The target of assay [3] is KiSS-1 receptor (Homo sapiens) (UniProt Q969F8). Briefly: Human kisspeptin (KISS1R) small molecule agonists, calcium flux assay in KISS1R-HEK293 cells (AID 1920064; active = well fitted activation curve with a large enough effect in the repeat runs). In outline: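 Cell line: HEK293, stable human KISS1R. Dye loading 1 h at 37 C after 18 h culture. Read: kinetic fluorescence, 480/540 nm, 3 min at 1 s intervals.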
Assay [4] is described as follows: G protein-coupled receptor (GPCR) small molecule agonists, calcium flux assay: HEK293 wild type cell line counter screen (AID 1920065). In outline: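 Tox21 10K compounds, 15 concentrations each in triplicate, pin-transferred in DMSO onto dye-loaded cells; kinetic read at 480/540 nm for 3 min, 1 s intervals.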
Assay [5] is described as follows: p53 small molecule agonists, cell-based qHTS assay with human liver microsomes (AID 1963577).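 Also: p53 response element beta-lactamase reporter cells with liver microsomes plus NADPH.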 In outline: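 Reporter activation was measured by LiveBLAzer fluorescence intensity in p53RE-bla cells, which had been exposed to compounds for 16 h at 37 C alongside 0.5 mg/mL human liver microsomes and 0.5 mg/mL NADPH (final concentrations).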
Background: qHTS replaces the single test concentration by a dilution series.

The nature of assay [6]: p53 small molecule agonists, cell-based qHTS assay with rat liver microsomes (AID 1963578). In outline:
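Compound in DMSO added to p53RE-bla cells 5 h post-plating; rat microsomes/NADPH 0.5 mg/mL final; 16 h, 37 C; LiveBLAzer 2 h RT.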

Assay [7] is described as follows: p53 small molecule agonists, cell-based qHTS assay with human liver microsomes: qHTS cell viability counter screen (AID 1963579). Also: nearly all actives have a fitted effect of over 45% in size. In outline: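 HLM-supplemented (0.5 mg/mL final) and NADPH-supplemented (0.5 mg/mL final) p53RE-bla cultures, 4,000 cells per well, were dosed with compounds in DMSO for 16 h at 37 C; luminescent ATP detection (CellTiter-Glo, 30 min, room temperature) quantified surviving cells.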

Assay [8] in a line: p53 small molecule agonists, cell-based qHTS assay with rat liver microsomes: qHTS cell viability counter screen (AID 1963580). Also: nearly all actives have a fitted effect of over 45% in size. In outline:
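Counter screen for cytotoxicity under metabolic activation: rat liver microsomes and NADPH, 0.5 mg/mL final each, added with compounds to p53RE-bla HCT-116 cells; 16 h at 37 C, then ATP luminescence read.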

A short description of assay [9]: p53 small molecule agonists, cell-based qHTS assay: qHTS cell viability counter screen (AID 1963581). Also: nearly all actives have a fitted effect of over 45% in size. In outline:
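ATP content measured by luminescence in HCT-116 p53RE-bla cells treated 16 h at 37 C, same wells as the reporter screen.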

A short description of assay [10]: p53 small molecule agonists, cell-based qHTS assay (AID 1963582; active = well fitted activation curve with a large enough effect in the signal ratio in the repeat runs, not every such curve was filed as active; the % refers to the signal ratio). In outline:
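16 h compound exposure (37 C) of p53 response element–bla cells, preceded by 5 h recovery at 37 C/5% CO2; read-out via LiveBLAzer B/G FRET substrate, 2 h RT, fluorescence intensity.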

The target of assay [11] is 5-hydroxytryptamine receptor 2A (Homo sapiens) (UniProt P28223). In words: 5-hydroxytryptamine receptor 2A (HTR2A) small molecule antagonists, cell-based qHTS assay (AID 1963586). Also: nearly all actives have a fitted effect of over 45% in size. Also: potency is read from the fitted curve at half-maximal effect. In outline: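 CHO cells stably expressing human HTR2A were plated for 18 h at 37 C, then loaded with calcium dye for 1 h. Compounds were preincubated 5 min at room temperature before DOI (4 nM solution) was added. Kinetic fluorescence was read for 3 min.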

Assay [12] has the same target. In words: 5-hydroxytryptamine receptor 2A (HTR2A) small molecule agonists, cell-based qHTS assay (AID 1963587). Also: nearly all actives have a fitted effect of over 30% in size. Also: potency is read from the fitted curve at half-maximal effect. In outline: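 HTR2A-CHO cells, plated 18 h at 37 C/5% CO2, dye-loaded 1 h at 37 C; compounds in DMSO added by pin tool (agonist mode). Intracellular calcium flux read as kinetic fluorescence on FDSS over 2 min at 1 s intervals.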
The target in assay [13] is Muscarinic acetylcholine receptor M1 (Homo sapiens) (UniProt P11229). Briefly: Cholinergic receptor muscarinic 1 (CHRM1) small molecule antagonists, cell-based qHTS assay (AID 1963588). Also: nearly all actives have a fitted effect of over 40% in size. Also: potency is read from the fitted curve at half-maximal effect. In outline:
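Compounds were tested at 15 concentrations in three independent runs. Dye-loaded CHRM1-CHO cells were exposed 5 min at room temperature before stimulation by acetylcholine added at 50nM. Intracellular calcium was read kinetically on FDSS for 3 min.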

Assay [14] shares this target. In words: Cholinergic receptor muscarinic 1 (CHRM1) small molecule agonists, cell-based qHTS assay (AID 1963589). Also: nearly all actives have a fitted effect of over 35% in size. Also: potency is read from the fitted curve at half-maximal effect. In outline:
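Homogeneous fluorescence calcium flux, agonist mode. Human M1-expressing CHO cells; compound dosed at 15 concentrations, three independent runs; signal sampled every 1 sec.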

The target of assay [15] is D(2) dopamine receptor (Homo sapiens) (UniProt P14416). Briefly: Dopamine D2 receptor (DRD2) small molecule agonists, cell-based qHTS assay (AID 1963594). Also: nearly all actives have a fitted effect of over 35% in size. In outline:
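HEK293 cells stably expressing DRD2 were cultured 24 h at 37 C, then given Ro20-1724 (0.1 mM final) and compounds for 10 min at room temperature. NKH477 (200nM) was then added for 30 min. cAMP was read by HTRF.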

Assay [16] shares this target. In words: Dopamine D2 receptor (DRD2) small molecule antagonists, cell-based qHTS assay (AID 1963595; active = well fitted inhibition curve with a large enough effect in the signal ratio in the repeat runs, with a control signal flat; the % refers to the signal ratio). In outline: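 Cells were plated and grown for 24 h at 37 °C. Ro20-1724 (0.1 mM final) went in first, then compound for 10 min. NKH477 (200 nM) with quinpirole (12 nM) followed for 30 min at RT, then HTRF detection reagents for 1 h.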
A short description of assay [17]: cAMP Responsive Elements (CRE) small molecule antagonists, cell-based qHTS assay (AID 1963591; active = well fitted inhibition curve with a large enough effect in the signal ratio in the repeat runs, not every such curve was filed as active; the % refers to the signal ratio). In outline:
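First, CRE-bla HEK293T cells settled 18 h at 37 C. Next, compound and 0.25 uM final NKH477 were applied for 3 h. Last, LiveBLAzer B/G substrate was loaded for 2 h at room temperature.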

The target of assay [18] is Beta-2 adrenergic receptor (Homo sapiens) (UniProt P07550). Briefly: Adrenergic beta2 receptor (ADRB2) small molecule antagonists, cell-based qHTS assay (AID 1963592). Also: series mostly up to about 92 µM; nearly all actives have a fitted effect of over 50% in size. In outline: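 Assay format: CHO-ADRB2 cells, 18-20hr seeding at 37C/5% CO2, then compound plus 1nM isoproterenol agonist mix for 0.5hr RT. Homogeneous time-resolved fluorescence cAMP detection after 1hr, expressed as 665/615 nm ratio.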

Assay [19] shares this target. Briefly: Adrenergic beta2 receptor (ADRB2) small molecule agonists, cell-based qHTS assay (AID 1963593).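 Also: CHO cells stably overexpressing human ADRB2.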 In outline: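 CHO cells stably over-expressing ADRB2 were plated overnight at 37C, then dosed with compounds plus a stimulation mix containing 100uM IBMX and 25uM Ro-20-1724 for 0.5hr at room temperature. cAMP was measured by HTRF competition, 1hr.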
A short description of assay [20]: cAMP Responsive Elements (CRE) small molecule agonists, cell-based qHTS assay (AID 1963590). In outline:
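HEK 293T cells stably bearing CRE-bla were plated at 2,000 cells per well and rested 18 h. Compounds, positive controls or DMSO were added for 3 h at 37 C. LiveBLAzer B/G substrate was then loaded for 2 h at room temperature.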

The structures appear in SMILES notation. Results filed as inconclusive are left out. The source made the active and inactive calls. Unless noted, calls follow the shape of the full dose curve.

Chain of 5-hydroxytryptamine receptor 2A (Homo sapiens) (P28223 whole entry, looked up): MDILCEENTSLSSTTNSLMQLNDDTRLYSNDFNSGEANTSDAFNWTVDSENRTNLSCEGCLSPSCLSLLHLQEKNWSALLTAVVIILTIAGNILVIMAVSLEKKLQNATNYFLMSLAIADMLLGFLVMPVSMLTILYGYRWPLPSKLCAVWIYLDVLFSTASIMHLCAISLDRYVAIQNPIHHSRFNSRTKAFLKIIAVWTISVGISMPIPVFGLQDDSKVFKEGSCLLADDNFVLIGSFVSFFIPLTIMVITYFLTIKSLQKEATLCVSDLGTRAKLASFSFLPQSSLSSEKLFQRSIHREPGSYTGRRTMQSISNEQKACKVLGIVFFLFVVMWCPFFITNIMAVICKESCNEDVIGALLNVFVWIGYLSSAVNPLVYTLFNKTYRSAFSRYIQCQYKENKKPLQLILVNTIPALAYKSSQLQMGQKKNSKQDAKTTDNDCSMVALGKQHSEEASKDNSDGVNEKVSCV
Chain of D(2) dopamine receptor (Homo sapiens) (P14416 whole entry, looked up): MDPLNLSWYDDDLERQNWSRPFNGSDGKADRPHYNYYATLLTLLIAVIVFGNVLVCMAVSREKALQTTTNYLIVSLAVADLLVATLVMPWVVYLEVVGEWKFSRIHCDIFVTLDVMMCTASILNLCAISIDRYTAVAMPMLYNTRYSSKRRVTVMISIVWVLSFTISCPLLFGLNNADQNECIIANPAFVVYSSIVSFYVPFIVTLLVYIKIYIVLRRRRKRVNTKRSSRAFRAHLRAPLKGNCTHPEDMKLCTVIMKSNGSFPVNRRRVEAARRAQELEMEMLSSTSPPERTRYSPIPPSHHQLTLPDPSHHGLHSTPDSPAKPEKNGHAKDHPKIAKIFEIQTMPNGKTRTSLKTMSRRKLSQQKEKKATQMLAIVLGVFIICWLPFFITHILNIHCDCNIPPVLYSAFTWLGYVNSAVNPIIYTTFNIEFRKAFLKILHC
Chain of KiSS-1 receptor (Homo sapiens) (Q969F8 whole entry, looked up): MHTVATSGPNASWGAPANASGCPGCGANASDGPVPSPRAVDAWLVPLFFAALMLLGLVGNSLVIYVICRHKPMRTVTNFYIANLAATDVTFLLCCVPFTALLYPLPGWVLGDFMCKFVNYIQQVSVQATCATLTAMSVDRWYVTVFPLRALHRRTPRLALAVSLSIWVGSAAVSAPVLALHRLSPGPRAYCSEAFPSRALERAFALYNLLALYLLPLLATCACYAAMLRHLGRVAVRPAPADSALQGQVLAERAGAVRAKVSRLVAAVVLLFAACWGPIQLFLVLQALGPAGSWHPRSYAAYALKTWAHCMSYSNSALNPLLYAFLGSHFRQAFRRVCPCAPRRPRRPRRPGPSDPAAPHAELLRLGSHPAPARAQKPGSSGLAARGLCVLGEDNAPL
Chain of Beta-2 adrenergic receptor (Homo sapiens) (P07550 whole entry, looked up): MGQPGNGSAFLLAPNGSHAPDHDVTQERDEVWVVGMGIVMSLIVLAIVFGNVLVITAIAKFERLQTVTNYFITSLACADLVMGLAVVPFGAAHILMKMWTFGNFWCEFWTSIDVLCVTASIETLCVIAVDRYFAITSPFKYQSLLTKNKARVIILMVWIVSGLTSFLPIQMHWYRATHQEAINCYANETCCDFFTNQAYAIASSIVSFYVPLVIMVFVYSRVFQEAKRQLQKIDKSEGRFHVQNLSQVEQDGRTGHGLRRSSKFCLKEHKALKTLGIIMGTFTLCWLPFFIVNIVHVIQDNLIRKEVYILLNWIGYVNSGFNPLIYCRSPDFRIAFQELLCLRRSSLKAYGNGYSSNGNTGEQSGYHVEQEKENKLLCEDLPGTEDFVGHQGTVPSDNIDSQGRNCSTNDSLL
Chain of Muscarinic acetylcholine receptor M1 (Homo sapiens) (P11229 whole entry, looked up): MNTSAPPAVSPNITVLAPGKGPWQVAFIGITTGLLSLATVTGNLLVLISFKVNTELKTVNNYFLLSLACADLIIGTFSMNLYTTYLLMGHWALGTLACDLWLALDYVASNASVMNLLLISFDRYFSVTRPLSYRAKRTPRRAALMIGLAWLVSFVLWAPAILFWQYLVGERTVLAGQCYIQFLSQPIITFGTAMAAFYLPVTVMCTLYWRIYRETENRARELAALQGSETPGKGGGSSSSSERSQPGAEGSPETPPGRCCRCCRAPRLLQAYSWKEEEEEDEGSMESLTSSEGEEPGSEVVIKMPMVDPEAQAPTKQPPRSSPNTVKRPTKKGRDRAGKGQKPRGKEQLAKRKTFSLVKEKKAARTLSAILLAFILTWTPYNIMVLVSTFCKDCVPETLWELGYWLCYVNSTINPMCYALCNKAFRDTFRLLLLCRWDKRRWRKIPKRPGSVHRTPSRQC
Chain of Gonadotropin-releasing hormone receptor (Homo sapiens) (P30968 whole entry, looked up): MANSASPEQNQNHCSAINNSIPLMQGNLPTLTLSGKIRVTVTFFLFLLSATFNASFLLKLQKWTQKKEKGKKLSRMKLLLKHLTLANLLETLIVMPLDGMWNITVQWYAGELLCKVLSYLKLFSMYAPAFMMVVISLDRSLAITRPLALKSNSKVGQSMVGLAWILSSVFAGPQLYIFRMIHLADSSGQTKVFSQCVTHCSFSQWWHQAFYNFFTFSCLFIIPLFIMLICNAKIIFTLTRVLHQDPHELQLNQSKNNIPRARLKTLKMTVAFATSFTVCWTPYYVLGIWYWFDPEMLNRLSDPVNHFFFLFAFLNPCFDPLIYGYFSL

Consider `OCC(c1ccc(Cl)cc1)c1ccc(Cl)cc1`, for which the Potency result in assay [1], in assay [2], in assay [3], in [4], in [5] and in [6] was “inactive” each time. In addition, the Potency result in assay [7], in assay [8], in assay [9], in [10], in assay [12] and in assay [14] was “inactive” in each case. The Potency result in assay [15] and in assay [16] was “inactive” each time. For the same compound, the Potency was 7.48 µM (active) in assay [11] and 42.1 µM (active) in assay [13].
As for `CC(C)[C@@H](C(=O)O[C@@H](C#N)c1cccc(Oc2ccccc2)c1)c1ccc(Cl)cc1`, the Potency entry in [1], in assay [2], in [3], in assay [4], in assay [5] and in assay [6] was “inactive” throughout. Besides, the Potency entry in assay [7], in assay [8], in assay [9], in assay [10], in [11] and in assay [12] was “inactive” throughout. For the same compound, the Potency result in assay [13], in assay [14], in assay [17], in assay [18], in assay [19] and in assay [15] was “inactive” in each case. For the same compound, the Potency result in [16] was “inactive”.
`OC(Cc1ccccc1Cl)(Cn1[nH]cnc1=S)C1(Cl)CC1` (stereo not given): the Potency in assay [1] is 10.9 µM (active); in assay [12], 38.9 µM (active). Besides, the Potency entry in assay [2], in assay [3], in [4], in assay [5], in assay [6] and in [7] was “inactive” each time. Further, the Potency entry in [8], in assay [9], in assay [13], in assay [20], in [17] and in assay [18] was “inactive” each time. Besides, the Potency result in assay [15] and in assay [16] was “inactive” each time.
In the case of `ClCc1ccc(Cl)cc1Cl`, the Potency entry in [1], in [2], in [3], in assay [4], in [5] and in [6] was “inactive” each time. Moreover, the Potency entry in assay [7], in assay [9], in assay [11], in [12], in assay [13] and in [14] was “inactive” each time. Besides, the Potency entry in assay [20], in [17], in assay [18], in assay [15] and in assay [16] was “inactive” in each case.
For the compound `NS(=O)(=O)C(F)(F)C(F)(F)C(F)(F)C(F)(F)C(F)(F)C(F)(F)C(F)(F)C(F)(F)F`, the values for the Potency in assay [1] and in assay [14] were 68.6 µM (active) and 0.0022 µM (active), respectively. In addition, the Potency result in assay [2], in assay [3], in assay [4], in assay [5], in assay [6] and in assay [7] was “inactive” each time. In addition, the Potency result in assay [8], in assay [9], in [11], in assay [12], in assay [13] and in assay [17] was “inactive” each time. Moreover, the Potency result in assay [18], in assay [19] and in assay [16] was “inactive” throughout.
For `C[N+](C)(C)CC1CO1` (stereo not given), the Potency result in assay [1], in assay [2], in assay [3], in [4], in [5] and in assay [6] was “inactive” throughout. Moreover, the Potency result in assay [7], in [8], in assay [9], in [10], in [11] and in assay [12] was “inactive” in each case. For the same compound, the Potency result in assay [20], in [17], in assay [18], in [15] and in [16] was “inactive” throughout.
With `CN1C(=O)[C@@H](NC(=O)c2cc3ccccc3[nH]2)N=C(c2ccccc2)c2ccccc21`, the Potency result in assay [1], in assay [2], in [3], in [4], in [5] and in [6] was “inactive” in each case. Also, the Potency result in [7], in assay [8], in [9], in assay [11], in assay [12] and in assay [13] was “inactive” in each case. The Potency entry in assay [14], in [20], in assay [17], in [18], in assay [15] and in assay [16] was “inactive” each time.
